The target of assay [1] is Nuclear receptor subfamily 1 group I member 3 (Homo sapiens) (UniProt Q14994). The assay can be described thus: ATG_CAR_TRANS: Attagene TRANS-FACTORIAL HepG2 Assay for human Constitutive Androstane Receptor (CAR) (AID 2282969).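 Also: activators raise reporter mRNA above DMSO so AC50 marks induction.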 The settings on record: HepG2 Attagene TRANS-FACTORIAL CAR reporter. The procedure, abridged: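 Steps: transient transfection of HepG2 with multiple GAL4-UAS reporter units; 24 h compound incubation; RNA isolation, RT-PCR, 6-FAM primer extension, HpaI digest; capillary electrophoresis. Gain-of-signal relative to DMSO negative control.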

In assay [2] the target is Estrogen receptor (Homo sapiens) (UniProt P03372). Kind of assay: ATG_ERa_TRANS: Attagene TRANS-FACTORIAL HepG2 Assay for human Estrogen Receptor alpha (ERa) (AID 2282970). The settings on record: HepG2 Attagene TRANS ERa GAL4 reporter, mRNA. In short, it runs like this: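 Transfected HepG2 cells carrying GAL4-UAS-driven reporter units were dosed for 24 hours. Total RNA was reverse-transcribed, reporter sequences PCR-amplified, FAM-labelled, HpaI-digested and resolved by capillary electrophoresis. Increases over DMSO control defined activity.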

The target of assay [3] is Steroid hormone receptor ERR1 (Homo sapiens) (UniProt P11474). The assay can be described thus: ATG_ERRa_TRANS: Attagene TRANS-FACTORIAL HepG2 Assay for human Estrogen-Related Receptor alpha (ERRa) (AID 2282971). The settings on record: HepG2 Attagene TRANS reporter, ERRa transactivation. In short, it runs like this: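 HepG2 cells were transiently transfected with multiple GAL4-UAS reporter units, then dosed with compound for 24 h. Total RNA was reverse-transcribed, reporter cDNA PCR-amplified and fluorescently labelled, and fragments resolved by capillary electrophoresis; induction was compared with DMSO.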

Assay [4] deals with X-box-binding protein 1 (Homo sapiens) (UniProt P17861). The assay can be described thus: ATG_Xbp1_CIS: Attagene CIS-FACTORIAL HepG2 Assay for human X-box Binding Protein 1 (XBP1) (AID 2282972; active = hit-call score of the fitted dose curve at least 0.9, where 1 is the maximum; inactive = score below 0.9). The settings on record: HepG2 XBP1 cis-element reporter, Attagene multiplex; actives raise or lower the signal. The procedure, abridged: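 Read-out: fluorescent reporter mRNA fragments resolved by capillary electrophoresis after RT-PCR. Human HepG2 liver cells carried transfected cis-promoter reporter units and were exposed to chemicals for 24 hours. Gain or loss of signal fitted relative to DMSO baseline.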

A short description of assay [5]: ATG_M_19_TRANS: Attagene TRANS-FACTORIAL HepG2 Assay for M19 Transcription Factor (Internal Marker) (AID 2282974). The settings on record: HepG2 Attagene TRANS-FACTORIAL M19 internal marker reporter. In short, it runs like this:
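HepG2 cells transiently transfected with multiple GAL4-UAS reporter transcription units were exposed to chemicals for 24 h. Reporter mRNA was read by RT-PCR, 6-FAM primer extension, HpaI digestion and capillary electrophoresis; gain of signal fitted relative to DMSO.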

Assay [6] has as its target Estrogen-related receptor gamma (Homo sapiens) (UniProt P62508). Kind of assay: ATG_ERRg_TRANS: Attagene TRANS-FACTORIAL HepG2 Assay for human Estrogen-Related Receptor gamma (ERRg) (AID 2282977).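 Also: hits increase reporter signal over DMSO so potencies reflect activators.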 The settings on record: HepG2 Attagene TRANS reporter, ERRg transactivation. The procedure, abridged:
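Induction of reporter transcripts through a chimeric NR-Gal4 protein is quantified in transfected human HepG2 liver cells after 24 h chemical exposure, using RT-PCR with capillary electrophoresis detection and DMSO as baseline.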

Assay [7] has as its target Bile acid receptor (Homo sapiens) (UniProt Q96RI1). The assay can be described thus: ATG_FXR_TRANS: Attagene TRANS-FACTORIAL HepG2 Assay for Farnesoid X Receptor (FXR) (AID 2282979).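 Also: hits raise reporter mRNA above DMSO so AC50 marks FXR activation.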 The settings on record: HepG2 Attagene TRANS FXR-GAL4 reporter transcription. The procedure, abridged: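 Chimeric FXR-GAL4 activity in transiently transfected human HepG2 liver cells is scored as induction of reporter mRNA after 24 h of dosing. Detection uses RT-PCR with fluorescent labelling and capillary electrophoresis, with DMSO serving as baseline.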

Assay [8] concerns the target Oxysterols receptor LXR-alpha (Homo sapiens) (UniProt Q13133). The assay can be described thus: ATG_LXRa_TRANS: Attagene TRANS-FACTORIAL HepG2 Assay for human Liver X Receptor alpha (LXRa) (AID 2282980). The settings on record: HepG2 Attagene TRANS reporter, LXRa transactivation. The procedure, abridged: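 Transient HepG2 transfectants, 24 h dosing, RT-PCR/CE mRNA reporter quantitation; gain-of-signal vs DMSO.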

Assay [9] has as its target Glucocorticoid receptor (Homo sapiens) (UniProt P04150). Kind of assay: ATG_GR_TRANS: Attagene TRANS-FACTORIAL HepG2 Assay for human Glucocorticoid Receptor (GR) (AID 2282978).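 Also: activators score as hits since higher reporter transcript over DMSO is fitted.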 The settings on record: HepG2 Attagene TRANS GR reporter, mRNA transcription. In short, it runs like this: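 HepG2 cells transiently transfected with multiplexed reporter units in which chimeric NR-GAL4 proteins drive GAL4-UAS reporters; 24 h compound exposure. Reporter mRNA measured by RT-PCR, 6-FAM labelling, HpaI digestion and capillary electrophoresis; gain-of-signal fitted versus DMSO.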

Assay [10] is described as follows: ATG_GAL4_TRANS: Attagene TRANS-FACTORIAL HepG2 Assay for GAL4 (Internal Marker) (AID 2282976). The settings on record: HepG2 Attagene TRANS GAL4 internal marker reporter. In short, it runs like this: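 Fluorescence from capillary electrophoresis of labelled RT-PCR products quantifies reporter mRNA induction after 24 h dosing of HepG2 cells carrying transfected GAL4-UAS reporter transcription units. Vehicle DMSO serves as baseline.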

Values joined by “and” are separate entries in the source; they are usually repeats but may differ in a detail not shown here. Equal values may be shown once. Inconclusive results are not listed. Some compounds were tested as several samples or in several runs, with calls that do not always agree. Active and inactive are the calls of the source. The calls were made as follows, unless noted: active = hit-call score of the fitted dose curve at least 0.9, where 1 is the maximum; inconclusive = response in the unintended direction; inactive = score below 0.9.

Sequence of Steroid hormone receptor ERR1 (Homo sapiens) (P11474 whole entry, looked up, the tested form may be a part): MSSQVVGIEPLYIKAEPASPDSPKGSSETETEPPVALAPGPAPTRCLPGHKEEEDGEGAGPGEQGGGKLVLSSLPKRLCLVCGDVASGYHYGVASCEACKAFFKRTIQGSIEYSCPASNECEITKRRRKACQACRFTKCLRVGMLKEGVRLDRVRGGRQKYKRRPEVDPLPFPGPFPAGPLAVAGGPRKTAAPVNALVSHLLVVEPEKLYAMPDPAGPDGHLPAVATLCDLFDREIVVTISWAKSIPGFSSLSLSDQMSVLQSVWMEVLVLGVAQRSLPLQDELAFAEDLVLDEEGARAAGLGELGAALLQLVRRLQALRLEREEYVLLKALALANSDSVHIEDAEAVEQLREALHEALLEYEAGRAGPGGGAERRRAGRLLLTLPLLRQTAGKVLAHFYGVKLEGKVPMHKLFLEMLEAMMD
Sequence of Bile acid receptor (Homo sapiens) (Q96RI1 whole entry, looked up, the tested form may be a part): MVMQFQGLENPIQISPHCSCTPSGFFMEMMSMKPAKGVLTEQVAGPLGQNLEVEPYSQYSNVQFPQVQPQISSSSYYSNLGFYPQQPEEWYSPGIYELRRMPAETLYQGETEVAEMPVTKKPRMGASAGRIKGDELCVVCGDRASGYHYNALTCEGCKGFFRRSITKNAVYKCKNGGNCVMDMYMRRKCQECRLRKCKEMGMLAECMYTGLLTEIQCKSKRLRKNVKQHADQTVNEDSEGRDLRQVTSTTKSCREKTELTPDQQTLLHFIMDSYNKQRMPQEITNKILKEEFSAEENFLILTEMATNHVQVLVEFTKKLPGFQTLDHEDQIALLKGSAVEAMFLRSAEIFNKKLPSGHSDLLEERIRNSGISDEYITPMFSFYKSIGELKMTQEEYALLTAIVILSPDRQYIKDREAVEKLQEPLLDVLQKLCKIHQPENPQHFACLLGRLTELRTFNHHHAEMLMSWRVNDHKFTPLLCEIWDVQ
Sequence of Estrogen receptor (Homo sapiens) (P03372 whole entry, looked up, the tested form may be a part): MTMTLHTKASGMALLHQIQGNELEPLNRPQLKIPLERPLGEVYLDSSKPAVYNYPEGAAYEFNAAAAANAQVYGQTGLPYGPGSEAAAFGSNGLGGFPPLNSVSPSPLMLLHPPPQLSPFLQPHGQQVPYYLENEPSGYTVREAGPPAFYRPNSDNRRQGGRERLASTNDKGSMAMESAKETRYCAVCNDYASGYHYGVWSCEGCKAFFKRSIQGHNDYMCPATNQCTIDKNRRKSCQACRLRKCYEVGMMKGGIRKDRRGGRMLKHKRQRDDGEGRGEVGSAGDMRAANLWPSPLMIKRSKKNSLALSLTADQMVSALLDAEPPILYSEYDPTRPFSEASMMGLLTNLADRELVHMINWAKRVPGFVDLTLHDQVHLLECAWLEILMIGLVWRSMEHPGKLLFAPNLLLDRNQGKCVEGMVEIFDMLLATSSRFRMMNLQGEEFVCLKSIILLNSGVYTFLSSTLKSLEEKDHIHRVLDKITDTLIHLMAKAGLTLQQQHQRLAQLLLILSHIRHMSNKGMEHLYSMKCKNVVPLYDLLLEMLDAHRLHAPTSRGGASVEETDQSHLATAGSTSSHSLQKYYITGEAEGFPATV
Sequence of X-box-binding protein 1 (Homo sapiens) (P17861 whole entry, looked up, the tested form may be a part): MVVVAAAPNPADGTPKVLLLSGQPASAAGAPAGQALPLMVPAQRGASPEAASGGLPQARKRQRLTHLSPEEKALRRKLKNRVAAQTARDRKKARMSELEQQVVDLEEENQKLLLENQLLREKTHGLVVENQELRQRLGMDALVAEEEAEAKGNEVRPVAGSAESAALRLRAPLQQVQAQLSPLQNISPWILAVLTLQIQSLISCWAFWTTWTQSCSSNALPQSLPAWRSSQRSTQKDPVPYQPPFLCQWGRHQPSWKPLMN
Sequence of Estrogen-related receptor gamma (Homo sapiens) (P62508 whole entry, looked up, the tested form may be a part): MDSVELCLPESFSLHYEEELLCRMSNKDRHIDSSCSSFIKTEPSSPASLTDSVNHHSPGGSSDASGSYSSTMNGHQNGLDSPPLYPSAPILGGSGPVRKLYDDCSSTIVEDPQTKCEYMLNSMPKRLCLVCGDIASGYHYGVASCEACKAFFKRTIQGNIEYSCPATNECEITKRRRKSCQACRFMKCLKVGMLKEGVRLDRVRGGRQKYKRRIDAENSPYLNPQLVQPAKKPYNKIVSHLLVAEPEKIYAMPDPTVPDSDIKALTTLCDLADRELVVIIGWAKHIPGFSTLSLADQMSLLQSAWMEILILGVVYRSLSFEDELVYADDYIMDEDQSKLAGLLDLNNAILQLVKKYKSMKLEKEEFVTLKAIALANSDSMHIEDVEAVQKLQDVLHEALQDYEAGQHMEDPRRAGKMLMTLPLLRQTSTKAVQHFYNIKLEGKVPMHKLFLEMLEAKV
Sequence of Oxysterols receptor LXR-alpha (Homo sapiens) (Q13133 whole entry, looked up): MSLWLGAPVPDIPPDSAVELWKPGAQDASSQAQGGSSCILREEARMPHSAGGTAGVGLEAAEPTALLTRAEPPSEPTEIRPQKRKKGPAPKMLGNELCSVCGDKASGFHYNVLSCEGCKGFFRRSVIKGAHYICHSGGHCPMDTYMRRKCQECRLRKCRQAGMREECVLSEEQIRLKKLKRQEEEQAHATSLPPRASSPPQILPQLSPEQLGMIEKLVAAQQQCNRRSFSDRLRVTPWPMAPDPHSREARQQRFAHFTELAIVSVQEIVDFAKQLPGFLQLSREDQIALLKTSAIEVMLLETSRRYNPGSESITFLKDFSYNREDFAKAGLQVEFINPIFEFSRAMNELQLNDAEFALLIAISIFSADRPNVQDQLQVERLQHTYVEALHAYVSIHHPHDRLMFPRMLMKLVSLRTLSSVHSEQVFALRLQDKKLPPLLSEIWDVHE
Sequence of Nuclear receptor subfamily 1 group I member 3 (Homo sapiens) (Q14994 whole entry, looked up, the tested form may be a part): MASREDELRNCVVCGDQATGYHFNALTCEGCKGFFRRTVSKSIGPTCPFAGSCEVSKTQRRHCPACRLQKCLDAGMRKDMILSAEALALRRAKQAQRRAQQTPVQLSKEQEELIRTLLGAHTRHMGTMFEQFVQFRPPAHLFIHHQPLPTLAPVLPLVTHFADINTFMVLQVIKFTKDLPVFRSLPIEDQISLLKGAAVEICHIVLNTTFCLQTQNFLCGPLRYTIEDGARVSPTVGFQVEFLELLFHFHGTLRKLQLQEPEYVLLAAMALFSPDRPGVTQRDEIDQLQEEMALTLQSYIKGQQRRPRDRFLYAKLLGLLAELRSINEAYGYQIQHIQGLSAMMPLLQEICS
Sequence of Glucocorticoid receptor (Homo sapiens) (P04150 whole entry, looked up, the tested form may be a part): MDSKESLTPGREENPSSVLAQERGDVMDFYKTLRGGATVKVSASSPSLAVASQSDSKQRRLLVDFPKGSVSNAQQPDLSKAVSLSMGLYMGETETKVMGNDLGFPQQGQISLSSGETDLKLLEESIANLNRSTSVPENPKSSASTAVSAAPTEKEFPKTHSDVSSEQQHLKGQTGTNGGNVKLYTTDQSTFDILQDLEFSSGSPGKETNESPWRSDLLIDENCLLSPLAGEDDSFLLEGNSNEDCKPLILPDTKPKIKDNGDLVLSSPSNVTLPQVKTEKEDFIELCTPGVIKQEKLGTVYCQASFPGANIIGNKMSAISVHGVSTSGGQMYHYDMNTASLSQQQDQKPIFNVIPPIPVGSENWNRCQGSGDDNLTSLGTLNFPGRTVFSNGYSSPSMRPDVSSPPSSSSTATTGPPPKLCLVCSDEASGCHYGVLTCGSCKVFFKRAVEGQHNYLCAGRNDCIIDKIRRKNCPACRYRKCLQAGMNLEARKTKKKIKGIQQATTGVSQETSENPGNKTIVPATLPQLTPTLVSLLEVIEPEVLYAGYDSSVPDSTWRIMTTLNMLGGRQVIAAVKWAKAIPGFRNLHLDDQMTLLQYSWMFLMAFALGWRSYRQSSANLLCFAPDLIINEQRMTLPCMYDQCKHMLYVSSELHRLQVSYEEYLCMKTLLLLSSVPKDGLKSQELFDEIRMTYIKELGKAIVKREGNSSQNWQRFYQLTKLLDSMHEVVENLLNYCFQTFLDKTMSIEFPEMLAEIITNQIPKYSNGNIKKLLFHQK

Turning to `Cc1cncc(C)c1`, the result in assay [1], in assay [2], in assay [3], in assay [4], in assay [5] and in assay [6] was inactive.

`C=CC(=O)OCCC(F)(F)C(F)(F)C(F)(F)C(F)(F)C(F)(F)C(F)(F)C(F)(F)C(F)(F)F`: the result in assay [1], in assay [3], in assay [4], in assay [5], in assay [7] and in assay [8] was inactive. The AC50 in assay [2] is 11 µM (active).

`Cc1cccc2c1ccc1ccccc12`: the outcome in assay [1], in assay [3], in [4], in assay [5] and in assay [9] was inactive. In addition, in assay [2], the AC50 was 11.2 µM (active).

In the case of `FC(OC(F)(F)C(F)(F)C(F)(F)F)C(F)(F)F` (stereo not drawn), the compound was classed as inactive in [1], in assay [2], in assay [3], in assay [4], in assay [5] and in assay [6]. Moreover, the compound was called inactive in assay [9], in [7] and in assay [8].

For `O=S(=O)(O)C(F)(F)C(F)(F)C(F)(F)C(F)(F)C(F)(F)C(F)(F)C(F)(F)C(F)(F)C(F)(F)C(F)(F)F`, the compound was called inactive in assay [1], in assay [2], in [3], in assay [4], in assay [5] and in assay [10]. Also, the result in [6], in [9], in assay [7] and in assay [8] was inactive.

In the case of `CC1=CC(=O)c2ccccc2C1=O`, the outcome in assay [1], in [2], in assay [3], in assay [4], in [5] and in [6] was inactive. In addition, the call in assay [8] was inactive.

In the case of `Nc1cc(Cl)c(-c2cc(Cl)c(N)cc2Cl)cc1Cl`, the compound was classed as inactive in [1], in [2], in assay [5], in [6] and in [9]. In addition, the concentration at half-maximal activity (AC50) in assay [4] and in [7] was 11.1 µM (active) in each case.

In the case of `Nc1ccc(O)c(C(=O)O)c1`, the result in [1], in assay [3], in [4], in [5], in assay [9] and in assay [7] was inactive. For the same compound, the result in assay [8] was inactive. The AC50 in [2] is 44.6 µM (active).

For the compound `Cc1ccccc1C(OCCN(C)C)c1ccccc1` (stereo not drawn), the outcome in [1], in assay [2], in assay [3], in [4], in assay [10] and in assay [7] was inactive. Besides, the outcome in assay [8] was inactive. The AC50 in [4] is 124 µM (active).

As for `CCO[Si](CCC1CCC2OC2C1)(OCC)OCC` (stereo not drawn), the compound was called inactive in [1], in assay [2], in assay [4], in assay [5], in assay [10] and in assay [6]. For the same compound, the result in assay [9], in assay [7] and in [8] was inactive.

In the case of `C[N+](C)(CCCNS(=O)(=O)CCC(F)(F)C(F)(F)C(F)(F)C(F)(F)C(F)(F)C(F)(F)F)CC(=O)[O-]`, the result in [1], in assay [3], in assay [4], in assay [6], in [9] and in assay [7] was inactive. The compound was called inactive in assay [8]. The half-maximal activity concentration (AC50) in assay [2] was 0.0373 µM (active).

For the compound `CN(CCO)S(=O)(=O)C(F)(F)C(F)(F)C(F)(F)C(F)(F)C(F)(F)C(F)(F)C(F)(F)C(F)(F)F`, the result in assay [1], in assay [2], in assay [3], in assay [4], in assay [5] and in assay [6] was inactive. Further, the compound was called inactive in assay [9] and in assay [8].

Regarding `CCCCCCc1ccc(N)cc1`, the call in assay [1], in assay [3], in [4], in [9], in [7] and in [8] was inactive. Moreover, the concentration at half-maximal activity (AC50) in assay [2] was 11.6 µM (active).

`C/C=C/C(=O)C1=C(C)CCCC1(C)C`: the result in [1], in assay [2], in assay [3], in [6], in assay [9] and in assay [7] was inactive. Moreover, the call in assay [8] was inactive. The concentration at half-maximal activity (AC50) in assay [4] was 34.6 µM (active).

Take `c1cc2cccc3c4cccc5cccc(c(c1)c23)c54`: the result in assay [1], in [2], in assay [3], in assay [4], in [6] and in assay [9] was inactive. Further, in assay [7], the compound was classed as inactive.

Take `O=P(O)(O)CCC(F)(F)C(F)(F)C(F)(F)C(F)(F)C(F)(F)C(F)(F)C(F)(F)C(F)(F)F`: the compound was called inactive in assay [1], in assay [2], in assay [4], in assay [5], in [10] and in assay [9]. Moreover, the compound was called inactive in assay [7] and in assay [8].

As to `CC(C)(O)C(=O)c1ccccc1`, the compound was called inactive in [1], in assay [2], in [3], in assay [4], in assay [5] and in assay [6]. Besides, the result in assay [9] and in assay [7] was inactive.

As for `C=CCOCC(CO)(CO)CO`, the call in assay [1], in assay [2], in assay [4], in [5], in assay [6] and in [9] was inactive. Further, the result in [7] and in [8] was inactive.

For the compound `O=C(O)c1cccc(C(=O)O)n1`, the call in assay [1], in assay [2], in [3], in assay [4], in assay [10] and in assay [6] was inactive. The compound was classed as inactive in assay [9] and in assay [7].

Turning to `O=C(O)C(F)(F)OC(F)(F)C(F)(F)OC(F)(F)C(F)(F)OC(F)(F)C(F)(F)C(F)(F)C(F)(F)F`, the compound was called inactive in [1], in assay [2], in assay [3], in assay [5], in [10] and in [6]. For the same compound, the compound was called inactive in [9], in assay [7] and in assay [8]. Further, the concentration at half-maximal activity (AC50) in assay [2] was 26 µM (active); in assay [4] it was 41.2 µM (active) and 25.4 µM (active); in assay [7], 27 µM (active).

On to `C=CC(=C)CC/C=C(\C)CCC=C(C)C`, for which the compound was called inactive in assay [1], in [2], in assay [3], in [4], in [5] and in [6]. Further, the result in assay [7] and in assay [8] was inactive.

For `CC(C)CCOCCC(C)C`, the compound was called inactive in [1], in [2], in [3], in [4], in [10] and in assay [9]. Moreover, the result in assay [7] was inactive.

Consider `CCOC(OCC)C(=O)c1ccccc1`, for which the compound was classed as inactive in [1], in assay [3], in assay [4], in assay [5], in [6] and in assay [9]. For the same compound, the call in assay [7] and in [8] was inactive. The AC50 in assay [2] is 32.2 µM (active).

(Values after PubChem BioAssay (EPA / NIEHS).)
